Bioassay records deposited in PubChem by National Center for Advancing Translational Sciences (NCATS).
Only some compounds are listed: those with a hit (about 12% of all), similar ones and a draw of the others.
L3MBTL1 inh – inhibitors of human L3MBTL1 | Q9Y468 | AlphaScreen L3MBTL1–H3K9me1 peptide binding | Potency, µM (highest dose often 57.1 µM), for the others: at the highest dose activity, negative = inhibition, actives largely listed as inhibitors | 230,000 tested, 0.66% active; further: on the % scale 0 is the no-effect control and ±100 the full control effect; nearly all actives have a fitted effect of over 60% in size
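L3MBTL1 50 nM + b-AHA-H3(1-15)K9me1 75 nM, 30 min RT; compound added, 30 min RT; streptavidin donor/Ni-chelate acceptor beads 10 ug/mL each final, 30 min RT dark; AlphaScreen read.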
BAZ2B block – inhibitors of human BAZ2B bromodomain; AlphaScreen BAZ2B-H3K14Ac peptide displacement; Potency, µM (series often up to 114 µM), without a hit: at the highest dose activity change, negative = inhibition, most hits filed as inhibitors; 360,000 tested, 4.4% active; further: on the % scale 0 is the no-effect control and ±100 the full control effect; nearly all actives have a fitted effect of over 60% in size
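AlphaScreen displacement of biotin-H3(5-23)K14Ac peptide (50 nM final) from BAZ2B (50 nM final) in PBS pH 7.4, 0.01% Tween-20; complex preformed 30 min RT, then compounds (top 110 uM) 30 min RT, beads 20 min dark.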
JMJD2A Tudor inh – inhibitors of human JMJD2A Tudor domain; O75164; AlphaScreen JMJD2A-Tudor / H3K4me3 peptide binding; Potency, µM (doses to about 114 µM), for the others: top-dose activity change, negative = inhibition, actives largely listed as inhibitors; 390,000 tested, 4.4% active; further: on the % scale 0 is the no-effect control and ±100 the full control effect; nearly all actives have a fitted effect of over 50% in size
HP1b binding inh – inhibitors of HP1-beta chromodomain binding to methylated histone tails; AlphaScreen HP1-beta / biotin-H3K9me3 peptide binding; P83916; 390,000 tested, 0.56% active; Potency, µM (titrated, usually from 114 µM), inactives show top-dose activity change, negative = inhibition, actives largely listed as inhibitors; further: nearly all actives have a fitted effect of over 70% in size
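Compound inhibition of the preformed complex between 50 nM HP1-beta and 50 nM biotinylated H3K9me3 peptide was read by AlphaScreen. Buffer was PBS pH 7.4 with 0.01% Tween-20. Incubations ran 30 min at room temperature, with 10 ug/mL donor/acceptor beads.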
Sfp inh – inhibitors of Bacillus subtilis Sfp phosphopantetheinyl transferase; Q9F4F7; Biochemical Sfp PPTase activity, qHTS; Potency, µM, for inactives: largest response in the series, negative = inhibition, hits mostly inhibitors; 310,000 tested, 3.5% active; AID 1490;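 further: the enzyme is Sfp with the accession as filed and its product quenches rhodamine fluorescence; 0% = enzyme reaction without inhibitor and -100% = no enzyme wells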
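Step 1, compound plus 15 nM Sfp-PPTase, 15 min, room temperature. Step 2, add rhodamine-CoA (5 uM) and BHQ-2-YbbR (12.5 uM). Step 3, read 525/598 nm fluorescence at 0 and 30 min.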
G9a block – inhibitors of human histone lysine methyltransferase G9a. Q96KQ7. G9a H3K9 monomethylation, AlphaScreen, 2 h. Potency, µM (doses to about 102 µM), without a hit: top-dose activity, negative = inhibition, usual class: inhibitors. 350,000 tested, 8.8% active. AID 504332; further: on the % scale 0 is the no-effect control and ±100 the full control effect; nearly all actives have a fitted effect of over 75% in size
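Signal arises when biotinylated H3K9 peptide, once monomethylated, bridges streptavidin donor and antibody-captured acceptor beads. Enzyme at 20 nM was preincubated 15 min with test compounds; peptide 500 nM and SAM 20 uM then reacted for 2 h.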
Numbers without * were called inactive; ! = not confirmed by another sample; [ ] = dose if it differs, or a comment. The call rests on the fitted dose curve; in most records, active means well fitted curve in the direction sought with a large enough effect; inconclusive means small, poorly fitted or top-dose-only effect, or another doubt; inactive means no such curve, though single readings can be large; an effect the other way counts as inactive or inconclusive. Potency means the concentration at half of the fitted maximal effect.

What do the screens show for `Cc1cc(/C=C2/NC(=O)NC2=O)c(C)n1C`?
BAZ2B block: -16.5%; JMJD2A Tudor inh: -22.2%; HP1b binding inh: -5.6%; Sfp inh: -18.7%; G9a block: inconclusive

What do the screens show for `NC(=O)c1nsc(C(=O)N(c2cccc(F)c2)C(C(=O)NC2CCCC2)c2ccc(O)cc2)c1N` (stereo not drawn)?
BAZ2B block: -10.0%; JMJD2A Tudor inh: -9.1%; HP1b binding inh: -8.6%; Sfp inh: 28.6%; G9a block: -7.9%

What do the screens show for `Cc1ccc(CSC2=Nc3ccccc3C3=NC(CCC(=O)N4CCN(c5ccccc5)CC4)C(=O)N23)cc1` (stereo not drawn)?
BAZ2B block: -30.2%; JMJD2A Tudor inh: -30.1%; HP1b binding inh: 7.1%; G9a block: 17.8µM*

What do the screens show for `c1nc(N2CCC(N3CCCC3)CC2)c2cc(-c3ccc4c(c3)OCO4)ccc2n1`?
JMJD2A Tudor inh: -13.5%

Results for CO/N=C(/C(=O)N[C@@H]1C(=O)N2C(C(=O)O)=C(CSc3nnnn3C)CS[C@H]12)c1csc(N)n1 ?
Sfp inh: -22.1%; G9a block: -40.6%[12.7 µM]

How did Cc1cc(C)cc(OC(C)C(=O)Nc2ccccc2C(=O)NCc2cccnc2)c1 (stereo not drawn) do in these assays?
BAZ2B block: -28.6%; JMJD2A Tudor inh: -25.4%; HP1b binding inh: 27.1%; Sfp inh: 35.5µM*; G9a block: 50.1µM*

What do the screens show for `CCN(CC)CCN(C(=O)C1=COCCO1)c1nc2c(OC)ccc(OC)c2s1`?
BAZ2B block: -20.5%; JMJD2A Tudor inh: -17.4%; HP1b binding inh: 17.4%; Sfp inh: -12.9%; G9a block: 44.7µM*

What do the screens show for `O=C(c1cccc(S(=O)(=O)N2CCN(c3ccc(F)cc3)CC2)c1)N1CCN(c2ccccc2O)CC1`?
JMJD2A Tudor inh: inconclusive; HP1b binding inh: 20.9%

How did FC(F)(F)c1cnc(-c2cnc(-c3ccccn3)nc2)c(Cl)c1 do in these assays?
L3MBTL1 inh: 10.2%; BAZ2B block: inconclusive; JMJD2A Tudor inh: -12.0%[11.4 µM]; HP1b binding inh: 34.9%; Sfp inh: 6.6%; G9a block: 50.1µM*

What do the screens show for `Cn1cc(-c2nc3cncnc3n(C3CC3)c2=O)c2ccccc21`?
Sfp inh: 5.9%; G9a block: -0.3%[0.501 µM]

Results for O=C(CCN1C(=O)/C(=C/c2ccc(F)cc2)SC1=S)NCCCn1ccnc1 ?
BAZ2B block: inconclusive; JMJD2A Tudor inh: -14.0%; HP1b binding inh: 35.2%; Sfp inh: -15.9%; G9a block: 50.1µM*

Results for COc1ccc(NC(=O)/C(Cl)=C(/Cl)S(=O)Cc2ccccc2Cl)cn1 (stereo not drawn) ?
L3MBTL1 inh: -11.5%; BAZ2B block: -15.7%; JMJD2A Tudor inh: -21.0%; HP1b binding inh: -19.0%; Sfp inh: 22.4µM*; G9a block: 10µM*

How did CC1CC=CC2C1C(=O)N(Cc1ccccc1)C2c1ccc(C(F)(F)F)cc1 (stereo not drawn) do in these assays?
JMJD2A Tudor inh: 6.2%; HP1b binding inh: 60.1%; Sfp inh: 2.2%

What do the screens show for `COc1ccc(S(=O)(=O)CC(=O)c2cc3cccc(C)c3oc2=O)cc1`?
BAZ2B block: -34.1%; JMJD2A Tudor inh: -32.9%; HP1b binding inh: 28.3%; Sfp inh: -5.4%; G9a block: 50.1µM*

Results for CN(C)c1ccc(CNc2ccccn2)cc1 ?
L3MBTL1 inh: -10.4%; BAZ2B block: 50.1µM*; JMJD2A Tudor inh: 56.2µM*; HP1b binding inh: -14.3%; Sfp inh: 21.0%; G9a block: inconclusive

What do the screens show for `NNc1nc(Nc2ccccc2)nc(Nc2ccccc2)n1`?
L3MBTL1 inh: -28.0%; BAZ2B block: 22.4µM*; JMJD2A Tudor inh: -29.2%; HP1b binding inh: 39.5%; Sfp inh: -15.4%; G9a block: 34.9%

Results for COCCN(CC(=O)Nc1cccc(C)c1C)C(=O)Cn1c(=O)cnc2ccccc21 ?
L3MBTL1 inh: 4.5%; BAZ2B block: -1.8%; JMJD2A Tudor inh: -7.1%; HP1b binding inh: 16.1%; G9a block: 4.0%[12.7 µM]

How did CC1CN(CC(O)COc2ccc(C#N)cc2)CCN1CC(O)COc1ccc(C#N)cc1 (stereo not drawn) do in these assays?
BAZ2B block: 4.0%; JMJD2A Tudor inh: 12.3%; HP1b binding inh: 18.4%; Sfp inh: 15.1%; G9a block: 6.6%

What do the screens show for `O=C(c1ccccc1)N1CCn2c1nc1ccccc12`?
L3MBTL1 inh: 6.7%; BAZ2B block: 4.8%; JMJD2A Tudor inh: 56.2µM*; HP1b binding inh: 4.5%; Sfp inh: 2.3%; G9a block: -7.0%[0.501 µM]

What do the screens show for `Cc1cccc(NC(=O)CNC(=O)c2cccc(-n3cccc3)c2)c1C`?
L3MBTL1 inh: 3.55µM*; BAZ2B block: 14.1µM*; JMJD2A Tudor inh: 14.1µM*; HP1b binding inh: inconclusive; G9a block: 35.5µM*

What do the screens show for `O[C@@H]1CO[C@H]2C1OC[C@@H]2O` (stereo partly drawn)?
Sfp inh: -2.6%

How did CCC1CN(S(=O)(=O)c2cc(-c3onc(C)c3C)ccc2C)c2cc(Cl)ccc2O1 (stereo not drawn) do in these assays?
BAZ2B block: 0.5%; JMJD2A Tudor inh: 11.0%; HP1b binding inh: 33.1%; G9a block: 3.7%[59 µM]

Results for COc1ccc(OC)c(-n2c(=O)c3ccccc3c3ccccc3c2=O)c1 ?
L3MBTL1 inh: -6.2%; BAZ2B block: inconclusive; JMJD2A Tudor inh: inconclusive; HP1b binding inh: 23.3%; Sfp inh: 6.9%; G9a block: 10µM*

Results for Cc1ccc(C2Nc3cccc4cccc(c34)N2)s1 ?
L3MBTL1 inh: -16.5%; BAZ2B block: inconclusive; JMJD2A Tudor inh: inconclusive; HP1b binding inh: inconclusive; Sfp inh: inconclusive; G9a block: 12.6µM*

Results for O=C(c1cccc(Cl)c1)N1CCC(c2nc3ccccc3o2)CC1 ?
BAZ2B block: -2.8%; JMJD2A Tudor inh: 4.0%; HP1b binding inh: 37.2%; G9a block: 0.2%[59 µM]

Results for Cc1csc(CNc2ncnc3ccc(-c4ccc5c(ccn5C)c4)cc23)c1 ?
L3MBTL1 inh: -12.6%; BAZ2B block: -36.3%; G9a block: -12.4%[12.7 µM]
